Sequences and labels used below:
T1: UNK ZnF1-3 (human, UniProt Q9C0B0 31-174)
T1 sequence: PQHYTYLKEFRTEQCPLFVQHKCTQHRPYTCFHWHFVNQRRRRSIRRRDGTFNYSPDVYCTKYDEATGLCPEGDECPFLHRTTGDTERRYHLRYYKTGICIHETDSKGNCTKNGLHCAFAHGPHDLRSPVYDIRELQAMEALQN

B1: 129698844_129698964_1004_3pUTR_ENSMUSG00000026349_ENSMUST00000027587|mouse|control|control (ssRNA)
RNA: GGGAGUUCUACAGUCCGACGAUCCUGCUAGCACUGAUAAAUUAUCAGAUGCACGGCUAUCUUGAACAGAAGUACUUCCUGAAUUUAGAGGUAUUGGAGCAGGGAACGUUGAUGUUGAUGGUUUCUGAAAGCUUGGGUUGGCAGCAACAGAGGAUUGAGCAUCA
B2: chr1:184247048:184247049:-_ENSMUSG00000047539_ENSMUST00000051431|mus_mus|FALSE|FALSE (ssRNA)
RNA: GGGAGUUCUACAGUCCGACGAUCCUGGAGCUAGAGCCAUAUUCCAAUCUACUUCCUAUUCCGAAGUCGUUUGGAUUUCCUAAGAGAGUCUAUGGCUUCCGUUGCCUUCCGUCGUUUCCGAGGGGACUCCUCACUCUGCCCAGACAACAGAGGAUUGAGCAUCA
B3: chr11:20101544:20101545:+_ENSMUSG00000020149_ENSMUST00000020358|mus_hu|FALSE|FALSE (ssRNA)
RNA: GGGAGUUCUACAGUCCGACGAUCUGCCGCAGCCGCCGCCCUGACUCUCCGCGCCACGGGUAAUCGAAAGAAAGGAAUGAGAUAGGCUGUUCCGGGAGAGCAAACGUCUUCCCCUACUCCGUCCCCUAGAACACAAUCAGCAGCCAACAGAGGAUUGAGCAUCA
B4: chr15:76910149:76910150:-_ENSMUSG00000033565_ENSMUST00000166610|mus_mus|FALSE|FALSE (ssRNA)
RNA: GGGAGUUCUACAGUCCGACGAUCAAUGCUGACGGAGGGAAGUCAUGUCUCUUAGGGGAAAGGAUCAGCUCAUCACUCGCUAUAUAACGCAGCCAAACGGGCUGCCCAACAAGCACGCACACAAGAAAUACUGUUAACAGAAAACAACAGAGGAUUGAGCAUCA
B5: chr17:56552419:56552420:-_ENSMUSG00000013236_ENSMUST00000086828|mus_mus|mus_mus_mus_hu_False|18_68 (ssRNA)
RNA: GGGAGUUCUACAGUCCGACGAUCAAAAAAUACACUAUUUAAAAAAAAUGAAAUGUCACGGGAUACAAAAAAAUAUAGAGUUUUAAAAGAAAGCUGGAUUCUGGUCCCAGCCCAGUGGCAGGCAGGGGCAGAGCGGGGAGGAGCCAACAGAGGAUUGAGCAUCA
B6: chr17:56552419:56552420:-_ENSMUSG00000013236_ENSMUST00000086828|mus_mus|mus_mus_mus_hu_False|58_68 (ssRNA)
RNA: GGGAGUUCUACAGUCCGACGAUCAAAAAAUACACUAUUUAAAAAAAAUGAAAUGUCACGGGAUACAAAAAAAUAUACACUAUUAAAAGAAAGCUGGAUUCUGGUCCCAGCCCAGUGUCCCCAGGCUGCAGAGCGGGGAGGAGCCAACAGAGGAUUGAGCAUCA
B7: chr17:56552419:56552420:-_ENSMUSG00000013236_ENSMUST00000086828|mus_mus|mus_mus_mus_hu_False|68_68 (ssRNA)
RNA: B6 RNA with C77G, C79G, A81U
B8: chr6:38652254:38652255:-_ENSG00000124767_ENST00000373365|hu_hu|hu_hu_hu_mus_False|58_98 (ssRNA)
RNA: GGGAGUUCUACAGUCCGACGAUCCGAGAACUUCAUAAUGGGAAAAUCAAGCUUCUGCAGGAGGGUCAGUCCAAGAACUCUAGUAUAAAAAUCCAGGGACUUCUUAGGAUCCUUAAUUCUUAGCAUCGUUUGCUGCAGUAGAAACAACAGAGGAUUGAGCAUCA
B9: chr15:37385894:37385895:-_ENSG00000134138_ENST00000382766|hu_mus|motif|central (ssRNA)
RNA: GGGAGUUCUACAGUCCGACGAUCGCUUCCAUCUCUCUCAUCAAUCACGAGGUCAAUGGGCAUUUUUCCCUUCAAACAGCGGAUGUACCGGUGGCAGAAGUUAUCACAUAGUUCGUGGACCUUUUCUAACUCCAGAAGAUGAAACAACAGAGGAUUGAGCAUCA
B10: chr8:29959424:29959425:+_ENSG00000104660_ENST00000321250|hu_hu|FALSE|FALSE (ssRNA)
RNA: GGGAGUUCUACAGUCCGACGAUCGAAGGGCACAUCCAAGCAUCAAAAACAUCAGUCCGAUUGCUCCUCCAAAGGACAAACUAAUCAAAGCUUUGAUGCCUGCCAUGGCGGUGACGUCGCUCCUGGCUCCACGACCCGAGGCGGCAACAGAGGAUUGAGCAUCA
B11: chr13:13598695:13598696:+_ENSMUSG00000005397_ENSMUST00000005532|mus_hu|FALSE|FALSE (ssRNA)
RNA: GGGAGUUCUACAGUCCGACGAUCCACCAAGUCAGUCUCAAAGAGCACCCGGCGCUGCGUGCCGUCCAGCUUCGCCACUUCUAUUCGAUCCAGGUUAGAGUCUGUCCAGAAGAUGUUGCGGCCAAGGUGAUCAACAGCGAUACCCAACAGAGGAUUGAGCAUCA
B12: chrX:73036348:73036349:-_ENSMUSG00000016382_ENSMUST00000114059|mus_mus|FALSE|FALSE (ssRNA)
RNA: GGGAGUUCUACAGUCCGACGAUCUGCGUACUUGGCGUUAUUGUGCUUGUCAUCUUCUGUUAGAUUCCCACUCUUCACAAGGUCAUAGUUAAUGCAGCCUGGUUGGAUGGCGUCAAUUAAAUCCACAACCGCCAAACUGGAGCUCAACAGAGGAUUGAGCAUCA
B13: 70939002_70942968_1374_3pUTR_ENSMUSG00000034761_ENSMUST00000110570|mouse|control|control (ssRNA)
RNA: GGGAGUUCUACAGUCCGACGAUCGCUCCGCUCUGGAAUUCCUGUUUGUUGAUCUAAUGGUAUGACGAAUGAUUGCGUGGGGCUCCAAGUCGUCCUCAUCGCCCUCACUGUAGGGAGCAUGGUUGUCCGGAUUGCUCACCUUGUCAACAGAGGAUUGAGCAUCA
B14: chr8:133807003:133807004:+_ENSG00000129292_ENST00000220847|hu_mus|FALSE|FALSE (ssRNA)
RNA: GGGAGUUCUACAGUCCGACGAUCUUUGUUAAUUGCUUCAAUCUUGGCAGGGUAAUAGCGACAGUCUGUCCAACGAGCCAGUACUUCUUCUCCAGCUUUAAAAUCAAAGAGCUCUUCCUCAUCCUUUAGCCCUUCUUUCCUUAGCAACAGAGGAUUGAGCAUCA
B15: 49527313_49535755_592_CDS_ENSMUSG00000026764_ENSMUST00000028102|mouse|control|control (ssRNA)
RNA: GGGAGUUCUACAGUCCGACGAUCCAUGGUAUGAGUUUUUCCUGAUGAAGUCUGCCCAUAUGCAAAAAUUGUUCCAUUAUAACCCUCAAGGACAUCUUUGACAAUCUGCUUUGCACAGGCAUUGUAGACCUGCUCCUGGGUUGUCAACAGAGGAUUGAGCAUCA
B16: chr2:5814250:5814251:-_ENSMUSG00000025816_ENSMUST00000102981|mus_hu|mus_mus_mus_hu_True|68_108 (ssRNA)
RNA: GGGAGUUCUACAGUCCGACGAUCUUCCUUUCAGGCUUCUGAAUUUCUGGUAGAACUGCACAGAAUGGUUUAAUAACUUCUAAAAAUUUGAUGCCCAUGGCUGCUGCUGGGGAGGCCCAGGGGGAAACCGCGGCCUCGGCGCUGCAACAGAGGAUUGAGCAUCA
B17: chr2:49628383:49628384:+_ENSMUSG00000026764_ENSMUST00000028102|mus_hu|FALSE|FALSE (ssRNA)
RNA: GGGAGUUCUACAGUCCGACGAUCAUAAGCUUUGCAAAACCUGCCCCACAAGGACCCUUUUAUCAGACCGCAAAUAAUGGUAGAGCAGGUAUAUUGGGCUGGCACUGAUAACAAAAUUAAAGAAUGAAAAAAAUUUAAACAAAUCAACAGAGGAUUGAGCAUCA
B18: chrX:35959125:35959126:+_ENSMUSG00000000355_ENSMUST00000000365|mus_mus|FALSE|FALSE (ssRNA)
RNA: GGGAGUUCUACAGUCCGACGAUCAUUUGCUCCACUGAGUACAAAUUUGAUGGCUCCUUUAUCAACCUGCUGAUGUGGCAAGAUAAAAGGAUAUUUAUGAAGUAAUCUUAAAGUUGGAUAAAAAGGCCCUUCUCUUUGUCUAAACAACAGAGGAUUGAGCAUCA
B19: chr2:49628351:49628352:+_ENSMUSG00000026764_ENSMUST00000028102|mus_hu|FALSE|FALSE (ssRNA)
RNA: GGGAGUUCUACAGUCCGACGAUCACCGCAAAUAAUGGUAGAGCAGGUAUAUUGGGCUGGCACUGAUAACAAAAUUAAAGAAUGAAAAAAAUUUAAACAAAUGCAAAAUUGCCAUCUUCACAAAAUAAAUACUUCAAUAGAAUUCAACAGAGGAUUGAGCAUCA
B20: chr9:37357388:37357389:+_ENSG00000147905_ENST00000336755|hu_hu|FALSE|FALSE (ssRNA)
RNA: GGGAGUUCUACAGUCCGACGAUCUUGGACACAGAGAAUUGAGAUCUCCAUGGAUAUUCAGUAACUCUAGGAAUGGCUGAAAUUAAAAAAACAAAACCAAAAACUCACUUUAUUUAAUCAUAGAUAAUAAACACAGUGCCAGAACAACAGAGGAUUGAGCAUCA
B21: 90994690_90994914_4067_CDS_ENSMUSG00000040687_ENSMUST00000111370|mouse|control|control (ssRNA)
RNA: GGGAGUUCUACAGUCCGACGAUCGAGGUACCUGUCGAUCAUUUCCUGAGGACCCUGGUCCAUACCCAUUCCUUCUCUUUCCAACAUUACAGCAUCUAAGAAUGCAUCUUCCCAGAACUGCAUUUGGUCCCAUAAGGUAGAACGCAACAGAGGAUUGAGCAUCA
B22: chr7:130129250:130129251:+_ENSMUSG00000030779_ENSMUST00000052135|mus_mus|FALSE|FALSE (ssRNA)
RNA: GGGAGUUCUACAGUCCGACGAUCCUCCUCUGGUAAGAAGGGUGGUUUCUCUUUCUUCCCGAUUGCAUAGGCCUCUGCAUCUAUAGUUGGUAUUGCAUAUUUUCCAGUGUUUGUAAGCAUUGCACCUUUCAUGUUAGGAUCUUUCAACAGAGGAUUGAGCAUCA

Numbering of substitutions follows the chain as printed. The full ranking holds about 24,000 sequences; the median of “enrichment r” is about 0.99, and the highest 2% start at about 3.7. This is one part of a sample in which the highest values are shown more often than they occur.

Data on 22 molecules can be found in publication PMC12136788.

This test concerns the target T1, UNK ZnF1-3. As to the kind of experiment: nsRBNS (natural sequence RNA bind-n-seq); RBNS binding buffer (assumed for nsRBNS): 25 mM Tris pH 7.5, 150 mM KCl, 3 mM MgCl2, 0.01% Triton X-100, 500 ug/ml BSA, 20 U/ml SUPERase-In, 4 C; UNK is unkempt and MSI1 is Musashi-1; names of the RNAs are library labels; protein concentration not given here; high values mean tight binding.
Turning to B1, the binding signal amounted to 1.96 enrichment R.

As to B2, the binding signal was found to be 0.688 enrichment R.

B3 displayed a binding signal of 1.67 enrichment R.

Regarding B4, the binding signal came out at 1.79 enrichment R.

B5: the binding signal was found to be 7.03 enrichment R.

For the molecule B6, the binding signal is 11.3 enrichment R.

Molecule B7 registered a binding signal of 7.63 enrichment R.

Molecule B8 displayed a binding signal of 1.47 enrichment R.

In turn, B9 yielded a binding signal of 0.878 enrichment R.

Consider B10, for which the binding signal turned out to be 1.29 enrichment R.

In turn, B11 showed a binding signal of 1.36 enrichment R.

On to B12, for which the binding signal came out at 0.875 enrichment R.

Regarding B13, the binding signal was 0.565 enrichment R.

Turning to B14, the binding signal worked out at 0.906 enrichment R.

Molecule B15 returned a binding signal of 0.621 enrichment R.

Regarding B16, the binding signal worked out at 1.48 enrichment R.

B17 displayed a binding signal of 10 enrichment R.

B18 yielded a binding signal of 0.981 enrichment R.

For B19, the binding signal amounted to 4.72 enrichment R.

B20 had a binding signal of 1.15 enrichment R.

B21 registered a binding signal of 0.917 enrichment R.

Turning to B22, the binding signal amounted to 0.384 enrichment R.
